Source: PubChem BioAssay AID1159580 (chemical genetic matrix, 2015)
In all, about 5,500 compounds went through this assay and about 2,000 (36%) were called active. Roughly 18% stayed inconclusive and do not appear here. Cut-off read from the data, not from the text of the source: active = normalized growth mostly below about 0.91 (no sharp cut-off); inconclusive = no clear call, values can overlap the other calls; inactive = mostly above about 0.92. The list shows a part of the results.

Experiment: chemical genetic growth profiling, strain panel (AID 1159580);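 note: tested at 20 µM; growth read once vehicle control cultures reached saturation at 30 °C; 1 = growth at the plate median or of vehicle wells; lower values mean less growth of the strain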
Conditions: growth OD

Measured: normalized growth

FC(F)(F)c1cc(-c2noc(C3CCc4ccccc4O3)n2)cc(C(F)(F)F)c1 (centres undefined)
inactive: S. cerevisiae deletion strains, locus YAL013W, strain DEP1, stronger effect = lower value 0.999 | S. cerevisiae deletion strains, locus YBR229C, strain ROT2, stronger effect = lower value 1.02 | S. cerevisiae deletion strains, locus YCL061C, strain MRC1, stronger effect = lower value 0.988 | S. cerevisiae deletion strains, locus YDL101C, strain DUN1, stronger effect = lower value 0.995 | S. cerevisiae deletion strains, locus YDL134C, strain PPH21, stronger effect = lower value 1.03 | S. cerevisiae deletion strains, locus YDR150W, strain NUM1, stronger effect = lower value 0.942 | S. cerevisiae deletion strains, locus YEL061C, strain CIN8, stronger effect = lower value 1.01 | S. cerevisiae deletion strains, locus YGR078C, strain PAC10, stronger effect = lower value 0.988 | S. cerevisiae deletion strains, locus YGR229C, strain SMI1, stronger effect = lower value 1 | S. cerevisiae deletion strains, locus YHR030C, strain SLT2, stronger effect = lower value 1.05 | S. cerevisiae deletion strains, locus YHR087W, strain rtc3, stronger effect = lower value 0.994 | S. cerevisiae deletion strains, locus YJR043C, strain POL32, stronger effect = lower value 0.998 | S. cerevisiae deletion strains, locus YJR075W, strain HOC1, stronger effect = lower value 0.97 | S. cerevisiae deletion strains, locus YKL190W, strain CNB1, stronger effect = lower value 1.02 | S. cerevisiae deletion strains, locus YLR039C, strain RIC1, stronger effect = lower value 1.04 | S. cerevisiae deletion strains, locus YLR058C, strain SHM2 (second series), stronger effect = lower value 0.995 | S. cerevisiae deletion strains, locus YLR085C, strain ARP6, stronger effect = lower value 0.98 | S. cerevisiae deletion strains, locus YLR262C, strain YPT6, stronger effect = lower value 1.04 | S. cerevisiae deletion strains, locus YML094W, strain GIM5, stronger effect = lower value 0.982 | S. cerevisiae deletion strains, locus YMR219W, strain ESC1, stronger effect = lower value 1 | S. cerevisiae deletion strains, locus YMR263W, strain SAP30, stronger effect = lower value 0.993 | S. cerevisiae deletion strains, locus YNL153C, strain GIM3, stronger effect = lower value 0.998 | S. cerevisiae deletion strains, locus YNL298W, strain CLA4 (second series), stronger effect = lower value 1.01 | S. cerevisiae deletion strains, locus YNL322C, strain KRE1, stronger effect = lower value 0.985 | S. cerevisiae deletion strains, locus YNR030W, strain Alg12, stronger effect = lower value 0.996 | S. cerevisiae deletion strains, locus YPL055C, strain LGE1, stronger effect = lower value 0.96 | S. cerevisiae deletion strains, locus YPL241C, strain CIN2, stronger effect = lower value 0.985 | S. cerevisiae deletion strains, locus YPR135W, strain CTF4, stronger effect = lower value 1.11 | S. cerevisiae strains, strain wild type, stronger effect = lower value 1
